# In ChEMBL document CHEMBL1961873, “Compounds: GSK PKIS; Assays: Nanosyn kinase panel” (2012):
# Assays:
# [1] = biological target: Tyrosine-protein kinase CSK (Homo sapiens) (UniProt P41240); conditions: at 1 µM;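 note: each value is an averaged inhibition reading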
# [2] = biological target: T1, Discoidin domain-containing receptor 2 (Homo sapiens) (UniProt Q16832); conditions: at 0.1 µM
# T1 sequence (whole entry): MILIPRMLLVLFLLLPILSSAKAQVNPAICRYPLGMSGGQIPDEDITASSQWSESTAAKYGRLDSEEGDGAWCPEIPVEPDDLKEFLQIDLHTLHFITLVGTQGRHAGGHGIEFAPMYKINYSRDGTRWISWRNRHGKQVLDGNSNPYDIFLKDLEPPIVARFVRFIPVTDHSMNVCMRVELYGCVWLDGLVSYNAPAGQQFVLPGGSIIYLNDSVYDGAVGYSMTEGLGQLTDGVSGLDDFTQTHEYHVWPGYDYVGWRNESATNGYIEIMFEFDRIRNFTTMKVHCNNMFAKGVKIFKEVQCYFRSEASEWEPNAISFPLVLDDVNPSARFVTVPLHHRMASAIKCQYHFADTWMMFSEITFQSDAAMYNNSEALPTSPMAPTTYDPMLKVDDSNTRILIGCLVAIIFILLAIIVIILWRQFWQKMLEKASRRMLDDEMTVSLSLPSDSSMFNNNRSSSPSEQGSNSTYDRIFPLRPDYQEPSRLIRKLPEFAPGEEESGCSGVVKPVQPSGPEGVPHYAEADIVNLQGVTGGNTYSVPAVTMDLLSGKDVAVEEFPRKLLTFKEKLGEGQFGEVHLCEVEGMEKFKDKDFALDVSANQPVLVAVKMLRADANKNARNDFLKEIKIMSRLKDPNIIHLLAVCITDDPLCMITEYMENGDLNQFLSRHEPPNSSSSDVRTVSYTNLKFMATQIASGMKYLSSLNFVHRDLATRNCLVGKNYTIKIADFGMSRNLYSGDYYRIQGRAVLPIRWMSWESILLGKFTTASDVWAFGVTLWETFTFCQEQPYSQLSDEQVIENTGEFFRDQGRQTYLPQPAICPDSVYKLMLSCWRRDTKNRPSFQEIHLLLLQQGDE
# [3] = biological target: T1, Discoidin domain-containing receptor 2 (Homo sapiens); conditions: at 1 µM
# [4] = biological target: Epidermal growth factor receptor (Homo sapiens) (UniProt P00533); conditions: at 0.1 µM
# [5] = biological target: Epidermal growth factor receptor (Homo sapiens) (UniProt P00533); conditions: at 1 µM
# [6] = test system: Epidermal growth factor receptor (Homo sapiens), P00533 [L858R]; conditions: at 0.1 µM
# [7] = test system: Epidermal growth factor receptor (Homo sapiens), P00533 [L858R]; conditions: at 1 µM
# [8] = test system: Epidermal growth factor receptor (Homo sapiens), P00533 [L861Q]; conditions: at 0.1 µM
# [9] = test system: Epidermal growth factor receptor (Homo sapiens), P00533 [L861Q]; conditions: at 1 µM
# [10] = test system: Epidermal growth factor receptor (Homo sapiens), P00533 [T790M]; conditions: at 0.1 µM
# [11] = test system: Epidermal growth factor receptor (Homo sapiens), P00533 [T790M]; conditions: at 1 µM
# [12] = test system: Epidermal growth factor receptor (Homo sapiens), P00533 [L858R,T790M]; conditions: at 0.1 µM
# [13] = test system: Epidermal growth factor receptor (Homo sapiens), P00533 [L858R,T790M]; conditions: at 1 µM
# [14] = biological target: Ephrin type-A receptor 2 (Homo sapiens) (UniProt P29317); conditions: at 0.1 µM
# [15] = biological target: Ephrin type-A receptor 2 (Homo sapiens) (UniProt P29317); conditions: at 1 µM
# [16] = biological target: T2, Ephrin type-A receptor 3 (Homo sapiens) (UniProt P29320); conditions: at 0.1 µM
# T2 sequence (whole entry): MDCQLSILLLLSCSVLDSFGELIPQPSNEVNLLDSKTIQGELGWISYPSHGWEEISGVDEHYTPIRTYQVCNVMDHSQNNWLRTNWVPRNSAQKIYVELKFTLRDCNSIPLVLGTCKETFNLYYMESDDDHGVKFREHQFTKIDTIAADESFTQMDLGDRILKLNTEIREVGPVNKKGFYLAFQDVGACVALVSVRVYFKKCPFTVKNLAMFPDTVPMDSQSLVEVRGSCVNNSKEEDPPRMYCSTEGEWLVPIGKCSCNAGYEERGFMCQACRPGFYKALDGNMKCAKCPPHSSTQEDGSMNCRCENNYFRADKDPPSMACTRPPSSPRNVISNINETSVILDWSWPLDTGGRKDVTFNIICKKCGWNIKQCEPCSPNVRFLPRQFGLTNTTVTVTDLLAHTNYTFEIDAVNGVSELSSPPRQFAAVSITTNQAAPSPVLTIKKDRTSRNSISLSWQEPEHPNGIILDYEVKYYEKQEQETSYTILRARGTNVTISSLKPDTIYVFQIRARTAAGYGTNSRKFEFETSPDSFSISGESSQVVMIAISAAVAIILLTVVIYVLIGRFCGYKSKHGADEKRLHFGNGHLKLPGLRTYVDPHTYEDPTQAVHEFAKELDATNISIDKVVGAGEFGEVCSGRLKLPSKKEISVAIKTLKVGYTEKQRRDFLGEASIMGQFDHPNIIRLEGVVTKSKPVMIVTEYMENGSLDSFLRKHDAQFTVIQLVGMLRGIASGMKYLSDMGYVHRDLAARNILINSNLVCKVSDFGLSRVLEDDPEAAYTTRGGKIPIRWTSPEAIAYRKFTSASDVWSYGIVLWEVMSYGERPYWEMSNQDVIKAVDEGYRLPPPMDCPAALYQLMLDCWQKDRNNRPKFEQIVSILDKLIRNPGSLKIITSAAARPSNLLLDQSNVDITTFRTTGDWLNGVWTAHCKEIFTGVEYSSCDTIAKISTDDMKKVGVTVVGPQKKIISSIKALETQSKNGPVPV
# [17] = biological target: T2, Ephrin type-A receptor 3 (Homo sapiens); conditions: at 1 µM
# [18] = biological target: Ephrin type-A receptor 4 (Homo sapiens) (UniProt P54764); conditions: at 0.1 µM
# [19] = biological target: Ephrin type-A receptor 4 (Homo sapiens) (UniProt P54764); conditions: at 1 µM
# [20] = biological target: T3, Ephrin type-B receptor 2 (Homo sapiens) (UniProt P29323); conditions: at 0.1 µM;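 note: reported as mean inhibition of EPHB2, from the GSK PKIS dataset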
# T3 sequence (whole entry): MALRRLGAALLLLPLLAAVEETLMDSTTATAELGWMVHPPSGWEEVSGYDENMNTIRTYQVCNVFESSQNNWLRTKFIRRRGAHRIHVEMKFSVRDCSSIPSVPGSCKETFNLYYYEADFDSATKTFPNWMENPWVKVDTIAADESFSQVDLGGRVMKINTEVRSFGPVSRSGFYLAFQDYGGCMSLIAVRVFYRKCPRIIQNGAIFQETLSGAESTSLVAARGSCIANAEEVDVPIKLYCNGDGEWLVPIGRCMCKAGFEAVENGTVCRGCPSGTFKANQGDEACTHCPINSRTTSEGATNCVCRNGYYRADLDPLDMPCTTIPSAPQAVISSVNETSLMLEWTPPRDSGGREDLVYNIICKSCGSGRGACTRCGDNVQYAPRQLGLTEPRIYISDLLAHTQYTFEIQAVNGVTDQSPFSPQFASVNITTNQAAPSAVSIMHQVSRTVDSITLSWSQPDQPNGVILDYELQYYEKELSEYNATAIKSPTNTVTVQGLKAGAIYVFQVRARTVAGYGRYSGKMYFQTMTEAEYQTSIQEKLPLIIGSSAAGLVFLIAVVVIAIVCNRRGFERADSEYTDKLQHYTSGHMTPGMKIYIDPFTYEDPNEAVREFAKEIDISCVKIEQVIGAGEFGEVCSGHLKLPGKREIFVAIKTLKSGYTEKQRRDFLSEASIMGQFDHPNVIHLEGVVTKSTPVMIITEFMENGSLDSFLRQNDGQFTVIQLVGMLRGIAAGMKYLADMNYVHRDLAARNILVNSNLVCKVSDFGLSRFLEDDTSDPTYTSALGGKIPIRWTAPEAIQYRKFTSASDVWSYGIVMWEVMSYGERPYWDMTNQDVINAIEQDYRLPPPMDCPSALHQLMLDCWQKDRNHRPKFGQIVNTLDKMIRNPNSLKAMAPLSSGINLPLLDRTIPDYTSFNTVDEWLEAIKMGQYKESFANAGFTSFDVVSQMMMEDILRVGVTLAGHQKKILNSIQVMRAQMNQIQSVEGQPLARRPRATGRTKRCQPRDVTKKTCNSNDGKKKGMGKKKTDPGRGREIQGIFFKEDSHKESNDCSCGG
# Epidermal growth factor receptor (Homo sapiens), P00533 [L858R], sequence (P00533 whole entry L858R): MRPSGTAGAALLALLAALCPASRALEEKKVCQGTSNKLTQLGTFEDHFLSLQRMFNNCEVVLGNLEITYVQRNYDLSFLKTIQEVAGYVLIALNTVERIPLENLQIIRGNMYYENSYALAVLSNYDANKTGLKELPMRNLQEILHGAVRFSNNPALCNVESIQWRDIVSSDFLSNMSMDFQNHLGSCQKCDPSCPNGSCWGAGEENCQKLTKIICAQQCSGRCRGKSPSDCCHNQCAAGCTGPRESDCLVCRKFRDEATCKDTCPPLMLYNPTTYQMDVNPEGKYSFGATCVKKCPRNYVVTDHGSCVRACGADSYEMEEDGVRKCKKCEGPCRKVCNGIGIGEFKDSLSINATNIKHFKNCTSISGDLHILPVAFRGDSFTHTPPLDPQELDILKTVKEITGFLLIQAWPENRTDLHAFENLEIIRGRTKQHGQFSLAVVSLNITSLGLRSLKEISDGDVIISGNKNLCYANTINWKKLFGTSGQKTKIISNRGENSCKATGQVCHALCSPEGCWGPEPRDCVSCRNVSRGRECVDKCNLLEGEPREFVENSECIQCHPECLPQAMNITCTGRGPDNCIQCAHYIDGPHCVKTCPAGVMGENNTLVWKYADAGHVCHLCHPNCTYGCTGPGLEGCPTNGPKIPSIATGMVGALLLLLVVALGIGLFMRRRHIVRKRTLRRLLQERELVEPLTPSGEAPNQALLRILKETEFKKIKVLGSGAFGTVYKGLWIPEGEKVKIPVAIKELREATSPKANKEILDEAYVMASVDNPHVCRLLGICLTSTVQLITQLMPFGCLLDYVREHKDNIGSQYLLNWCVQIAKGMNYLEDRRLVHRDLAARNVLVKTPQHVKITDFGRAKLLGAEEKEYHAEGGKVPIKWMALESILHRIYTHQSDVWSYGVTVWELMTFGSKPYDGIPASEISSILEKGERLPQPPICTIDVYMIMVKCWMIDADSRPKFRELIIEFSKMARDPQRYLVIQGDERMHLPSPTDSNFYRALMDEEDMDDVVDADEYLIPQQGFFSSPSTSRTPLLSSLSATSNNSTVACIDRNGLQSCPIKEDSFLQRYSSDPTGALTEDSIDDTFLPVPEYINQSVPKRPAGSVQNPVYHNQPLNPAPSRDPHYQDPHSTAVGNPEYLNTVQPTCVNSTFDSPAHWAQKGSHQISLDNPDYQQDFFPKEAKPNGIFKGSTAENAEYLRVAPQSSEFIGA
# Epidermal growth factor receptor (Homo sapiens), P00533 [L861Q], sequence (P00533 whole entry L861Q): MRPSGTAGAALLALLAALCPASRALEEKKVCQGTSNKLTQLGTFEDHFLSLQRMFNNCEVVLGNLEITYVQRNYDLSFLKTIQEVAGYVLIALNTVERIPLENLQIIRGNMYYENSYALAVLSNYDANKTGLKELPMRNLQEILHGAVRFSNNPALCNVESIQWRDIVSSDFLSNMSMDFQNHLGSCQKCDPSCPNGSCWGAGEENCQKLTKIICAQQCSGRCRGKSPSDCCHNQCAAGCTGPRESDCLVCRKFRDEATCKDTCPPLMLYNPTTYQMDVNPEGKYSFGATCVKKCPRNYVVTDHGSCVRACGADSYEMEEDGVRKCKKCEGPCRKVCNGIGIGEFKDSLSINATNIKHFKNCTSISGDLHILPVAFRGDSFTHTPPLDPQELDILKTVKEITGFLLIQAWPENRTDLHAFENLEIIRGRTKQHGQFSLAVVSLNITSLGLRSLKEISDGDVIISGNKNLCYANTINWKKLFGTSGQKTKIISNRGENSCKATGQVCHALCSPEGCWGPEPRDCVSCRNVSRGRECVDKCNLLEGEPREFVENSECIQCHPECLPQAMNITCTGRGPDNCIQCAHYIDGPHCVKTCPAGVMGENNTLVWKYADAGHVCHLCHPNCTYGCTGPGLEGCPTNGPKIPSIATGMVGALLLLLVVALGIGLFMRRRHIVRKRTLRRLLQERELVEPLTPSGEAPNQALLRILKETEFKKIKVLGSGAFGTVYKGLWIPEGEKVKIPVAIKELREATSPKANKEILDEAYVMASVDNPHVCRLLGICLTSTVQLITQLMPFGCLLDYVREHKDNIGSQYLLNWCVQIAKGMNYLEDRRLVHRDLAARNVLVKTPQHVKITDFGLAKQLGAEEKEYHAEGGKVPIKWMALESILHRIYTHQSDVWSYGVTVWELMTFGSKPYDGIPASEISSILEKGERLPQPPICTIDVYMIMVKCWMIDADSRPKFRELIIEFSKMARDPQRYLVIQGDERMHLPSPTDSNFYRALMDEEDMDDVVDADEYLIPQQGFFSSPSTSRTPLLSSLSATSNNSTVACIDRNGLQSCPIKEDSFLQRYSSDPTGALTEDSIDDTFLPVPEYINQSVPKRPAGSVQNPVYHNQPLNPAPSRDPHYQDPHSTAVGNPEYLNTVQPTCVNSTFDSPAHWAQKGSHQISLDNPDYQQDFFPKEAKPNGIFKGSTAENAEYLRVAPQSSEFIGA
# Ephrin type-A receptor 2 (Homo sapiens), sequence (P29317 whole entry): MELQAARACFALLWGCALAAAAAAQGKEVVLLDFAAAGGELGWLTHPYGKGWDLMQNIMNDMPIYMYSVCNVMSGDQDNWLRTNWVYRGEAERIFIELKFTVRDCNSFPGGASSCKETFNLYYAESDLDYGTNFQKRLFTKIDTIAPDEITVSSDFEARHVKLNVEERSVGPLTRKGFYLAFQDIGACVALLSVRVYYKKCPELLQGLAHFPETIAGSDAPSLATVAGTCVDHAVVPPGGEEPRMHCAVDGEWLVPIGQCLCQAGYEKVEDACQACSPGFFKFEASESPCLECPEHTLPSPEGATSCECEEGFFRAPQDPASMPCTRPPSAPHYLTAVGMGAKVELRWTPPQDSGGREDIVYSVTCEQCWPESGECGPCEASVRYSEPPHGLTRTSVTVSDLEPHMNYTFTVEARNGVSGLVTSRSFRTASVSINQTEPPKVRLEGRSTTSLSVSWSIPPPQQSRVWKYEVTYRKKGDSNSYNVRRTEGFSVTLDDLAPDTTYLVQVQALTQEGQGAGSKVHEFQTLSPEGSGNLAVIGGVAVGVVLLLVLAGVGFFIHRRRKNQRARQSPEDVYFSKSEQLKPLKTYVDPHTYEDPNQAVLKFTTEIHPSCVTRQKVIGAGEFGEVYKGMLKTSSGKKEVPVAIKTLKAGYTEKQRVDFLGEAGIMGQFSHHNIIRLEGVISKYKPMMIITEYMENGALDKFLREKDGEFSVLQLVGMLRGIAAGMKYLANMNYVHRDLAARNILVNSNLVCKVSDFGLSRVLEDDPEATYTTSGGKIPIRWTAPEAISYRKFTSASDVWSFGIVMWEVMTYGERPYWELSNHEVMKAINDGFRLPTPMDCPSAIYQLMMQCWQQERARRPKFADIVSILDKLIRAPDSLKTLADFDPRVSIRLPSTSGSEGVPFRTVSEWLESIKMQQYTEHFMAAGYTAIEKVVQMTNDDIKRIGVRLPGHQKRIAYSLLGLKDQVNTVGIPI
# Epidermal growth factor receptor (Homo sapiens), P00533 [T790M], sequence (P00533 whole entry T790M): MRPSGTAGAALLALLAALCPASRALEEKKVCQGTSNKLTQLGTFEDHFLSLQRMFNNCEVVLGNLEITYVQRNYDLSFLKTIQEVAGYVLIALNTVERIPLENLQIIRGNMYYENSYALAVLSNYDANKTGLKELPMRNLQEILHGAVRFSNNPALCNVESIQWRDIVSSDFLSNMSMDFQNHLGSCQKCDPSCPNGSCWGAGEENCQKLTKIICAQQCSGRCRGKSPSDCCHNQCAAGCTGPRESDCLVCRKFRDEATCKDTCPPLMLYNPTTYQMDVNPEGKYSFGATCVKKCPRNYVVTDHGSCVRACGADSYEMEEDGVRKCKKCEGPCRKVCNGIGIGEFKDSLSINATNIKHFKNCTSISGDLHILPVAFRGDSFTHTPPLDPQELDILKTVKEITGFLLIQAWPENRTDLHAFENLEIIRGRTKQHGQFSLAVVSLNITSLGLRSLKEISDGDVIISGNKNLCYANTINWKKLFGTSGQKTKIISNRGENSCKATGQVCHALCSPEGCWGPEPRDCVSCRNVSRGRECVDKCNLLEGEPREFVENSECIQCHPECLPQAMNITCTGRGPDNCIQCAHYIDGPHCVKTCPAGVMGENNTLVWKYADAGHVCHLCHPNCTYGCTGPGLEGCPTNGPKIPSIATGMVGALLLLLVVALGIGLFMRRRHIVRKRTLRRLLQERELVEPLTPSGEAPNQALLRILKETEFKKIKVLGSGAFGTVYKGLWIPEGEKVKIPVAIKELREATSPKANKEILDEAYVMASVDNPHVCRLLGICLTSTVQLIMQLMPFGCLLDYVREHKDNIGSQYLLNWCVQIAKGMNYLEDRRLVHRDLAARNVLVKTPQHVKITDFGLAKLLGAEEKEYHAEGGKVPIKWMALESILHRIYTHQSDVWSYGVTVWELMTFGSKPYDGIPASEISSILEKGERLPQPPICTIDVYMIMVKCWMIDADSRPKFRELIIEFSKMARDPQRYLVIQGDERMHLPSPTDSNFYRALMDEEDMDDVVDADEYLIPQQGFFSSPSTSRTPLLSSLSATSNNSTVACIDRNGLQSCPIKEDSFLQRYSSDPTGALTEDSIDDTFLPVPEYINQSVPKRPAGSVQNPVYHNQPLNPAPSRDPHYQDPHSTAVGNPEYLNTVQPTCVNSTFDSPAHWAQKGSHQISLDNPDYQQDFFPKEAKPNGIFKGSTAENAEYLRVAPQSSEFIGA
# Tyrosine-protein kinase CSK (Homo sapiens), sequence (P41240 2-450 limits assumed): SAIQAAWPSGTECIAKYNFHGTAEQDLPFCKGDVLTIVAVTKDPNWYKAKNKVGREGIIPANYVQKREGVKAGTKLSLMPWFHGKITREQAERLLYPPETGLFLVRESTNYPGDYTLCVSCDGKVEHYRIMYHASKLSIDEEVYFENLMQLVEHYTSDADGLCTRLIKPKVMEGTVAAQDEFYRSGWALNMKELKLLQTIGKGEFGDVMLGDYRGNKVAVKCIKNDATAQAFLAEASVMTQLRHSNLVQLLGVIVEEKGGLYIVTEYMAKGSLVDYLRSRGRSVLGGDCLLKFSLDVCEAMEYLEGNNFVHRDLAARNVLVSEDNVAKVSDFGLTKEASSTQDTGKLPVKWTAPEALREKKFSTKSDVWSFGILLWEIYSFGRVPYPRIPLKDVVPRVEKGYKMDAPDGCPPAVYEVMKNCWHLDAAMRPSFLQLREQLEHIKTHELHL
Structure (SMILES),inhibition [1] [%],inhibition [2] [%],inhibition [3] [%],inhibition [4] [%],inhibition [5] [%],inhibition [6] [%],inhibition [7] [%],inhibition [8] [%],inhibition [9] [%],inhibition [10] [%],inhibition [11] [%],inhibition [12] [%],inhibition [13] [%],inhibition [14] [%],inhibition [15] [%],inhibition [16] [%],inhibition [17] [%],inhibition [18] [%],inhibition [19] [%],inhibition [20] [%]
O=C(O[C@H]1CN[C@H](C#Cc2cc3ncnc(Nc4ccc5c(ccn5Cc5cc(F)ccc5F)c4)c3s2)C1)N1CCOCC1,2.68,2.04,2.8,65.5,76.4,11.2,53.6,22.6,39,20,50.3,4.66,9.08,0.75,0.06,4.84,4.4,6.87,3.19,5.25
COc1ccc(-c2nn3ncccc3c2-c2ccnc(Nc3ccc(F)c(F)c3)n2)cc1,8.37,4.41,34.7,1.6,9.46,3.72,21.4,3.55,10.2,3.23,6.23,3.78,8.64,2.87,-0.08,3.49,6.3,8.99,16.4,7.75
Cc1ccc(-c2cc3c(NC(=O)C4CC4)ncnc3o2)cc1,2.78,0.26,1.45,3.75,8.67,3.53,2.75,2.3,4.69,1.98,0.67,1.96,5.94,3.08,7.49,3.73,5.51,8.88,20.5,9.13
N#Cc1ccc2c(-c3ccnc(NC4CC4)n3)c(-c3ccc(F)cc3)nn2c1,3.45,4.32,15.8,1.52,13.8,5.89,41.3,1.64,12.9,-0.38,2.72,1.77,2.17,-2.09,-0.16,1.29,4.31,5.96,15.6,8.8
CN1CCC(n2cnc(-c3ccc(F)cc3)c2-c2ccnc(NCCO)n2)CC1,8.66,2.1,3.08,0.6,6.58,0.99,11,4.45,5.89,3.52,4.06,1.79,5.98,2.31,-0.04,5.3,5.33,7.76,14.7,8.26
OCCCNc1nccc(-c2c(-c3ccc(F)cc3)nn3cc(C(F)(F)F)ccc23)n1,1.58,3.25,19.3,0.97,9.16,5.62,24.6,2.61,6.62,0.96,-0.33,-1.34,5.46,1.26,1.9,2.86,3.67,8.53,13.3,8.48
